NPR1 activator = GC-A (human) enzyme activation | activation, % at 10 µM | P16066 | AID 1671463 | HEK293 GC-A cells, cGMP TR-FRET, EC30 ANP; 0% at EC30 ANP, 100% saturating ANP | 370,000 tested, 0.14% active; in the data active = activation above about 40%
Target sequence (P16066 whole entry, looked up): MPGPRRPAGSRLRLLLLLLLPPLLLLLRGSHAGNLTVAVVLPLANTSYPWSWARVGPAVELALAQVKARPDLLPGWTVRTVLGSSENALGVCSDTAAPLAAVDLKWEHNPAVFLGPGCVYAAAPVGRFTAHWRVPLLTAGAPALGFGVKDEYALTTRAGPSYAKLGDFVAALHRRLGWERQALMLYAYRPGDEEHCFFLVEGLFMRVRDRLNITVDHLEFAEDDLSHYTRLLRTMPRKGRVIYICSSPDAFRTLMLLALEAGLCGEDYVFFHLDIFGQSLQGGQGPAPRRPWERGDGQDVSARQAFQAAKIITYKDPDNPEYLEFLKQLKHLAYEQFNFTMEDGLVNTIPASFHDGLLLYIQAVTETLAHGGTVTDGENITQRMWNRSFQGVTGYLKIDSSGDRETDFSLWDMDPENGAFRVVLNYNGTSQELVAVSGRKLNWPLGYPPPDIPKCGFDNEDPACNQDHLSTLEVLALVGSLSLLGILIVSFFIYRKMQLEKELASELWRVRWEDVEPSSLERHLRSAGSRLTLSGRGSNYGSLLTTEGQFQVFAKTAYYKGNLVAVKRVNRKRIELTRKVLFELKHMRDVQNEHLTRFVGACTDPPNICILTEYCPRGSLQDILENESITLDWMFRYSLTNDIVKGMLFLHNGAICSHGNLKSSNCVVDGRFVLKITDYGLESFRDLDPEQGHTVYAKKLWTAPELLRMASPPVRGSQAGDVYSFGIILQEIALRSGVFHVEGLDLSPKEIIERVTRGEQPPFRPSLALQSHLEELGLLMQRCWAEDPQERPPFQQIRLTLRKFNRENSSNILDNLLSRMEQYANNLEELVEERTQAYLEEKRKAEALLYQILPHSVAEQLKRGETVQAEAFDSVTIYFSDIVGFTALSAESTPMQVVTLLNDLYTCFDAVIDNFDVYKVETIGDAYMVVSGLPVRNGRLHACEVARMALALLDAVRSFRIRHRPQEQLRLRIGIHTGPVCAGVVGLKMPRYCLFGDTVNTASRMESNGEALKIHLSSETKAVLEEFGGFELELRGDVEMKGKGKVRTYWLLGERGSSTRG
NPR2 activator = GC-B (human) receptor activation; P20594; HEK293-GC-B cells, CNP EC30, cGMP TR-FRET; 0% at EC30 CNP, 100% saturating CNP; activation, % at 10 µM; 370,000 tested, 0.11% active;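 active = activation at 10 µM reaching about 35% in either raw or pattern-adjusted values, limit read from the data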
ALR inh = human ALR oxidase inhibition via reduced H2O2 | P55789 | purified ALR, DTT oxidation, H2O2 HRP-luminol luminescence | inhibition, % (concentration not given with the values) | 290,000 tested, 3.8% active;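 active = mean replicate inhibition above about 79%, with every replicate also reaching it, limit read from the data; inconclusive = only one of the two criteria met; inactive = mean below limit and not every replicate reaching it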
HDAC3 inh = inhibitors of human histone deacetylase 3; O15379; 320,000 tested, 0.15% active; AID 2718; recombinant HDAC3, fluorogenic peptide/trypsin coupled, fluorescence; inhibition, % at 8.3 µM; in the data active = inhibition above about 26%, passing the limit was not always enough; inconclusive = no clear call, values can overlap the other calls
Of the large screens only hits and unclear results are named; the others gave an inactive call. This is one part of a sample in which hits are shown more often than they occur.

COC(=O)Nc1c(-c2ccccc2)nc2ccc(Cl)cn12	none
O=C(O)c1cccc2c3c([nH]c12)CCCC3	ALR inh 87
O=S(=O)(c1ccc(-c2csc(-c3cccnc3)n2)cc1)N1CCCCC1	none
CC(C)(C)c1ccc(Oc2ccc(NC(=O)c3ccccc3C(=O)O)cn2)cc1	ALR inh 92.6
O=C(O)c1cc(N/N=C/C=C/c2ccccc2[N+](=O)[O-])ccc1Cl	ALR inh 98.6
CN1CCc2c(sc(NC(=O)c3cc(Cl)sc3Cl)c2C(N)=O)C1	ALR inh 97.3
CCn1ncc([N+](=O)[O-])c1C(=O)NC1CCCCC1	none
CSc1nc2ccc(S(=O)(=O)Nc3c(C)n(C)n(-c4ccccc4)c3=O)cc2s1	ALR inh 99
Cc1cc(/C=N/Nc2nc(N)ncc2[N+](=O)[O-])c(C)n1-c1cccc(C(F)(F)F)c1	none (no result: NPR1 activator, NPR2 activator)
Cc1c(C(N)=O)sc2nc(-c3ccccc3)cn12	NPR2 activator 74.0
CC1CN(CC(=O)NCc2ccc(Cl)cc2)CC(C)O1 (stereo not given)	none
O=[N+]([O-])c1cc(Cl)c(Cl)c(Cl)c1Cl	none
COc1ccccc1CNC(=O)CCNC(=O)N1CC(=O)Nc2ccccc21	none
CCOC(=O)C1CCCN(c2c(NCCc3cccc(C)c3)c(=O)c2=O)C1 (stereo not given)	none
CC(=O)c1cccc(-n2c(CCC(=O)O)ccc2-c2cccs2)c1	ALR inh 89
CC(NC(=O)c1ccc(Br)s1)c1ccncc1 (stereo not given)	none
COCc1ccc(C(=O)N2CCCC(Nc3ccc(C(C)C)cc3)C2)s1 (stereo not given)	ALR inh 93
Cc1c(CCC(=O)NCCC(=O)O)c(=O)oc2c(C)c3oc4c(c3cc12)CCCC4	ALR inh 98
O=C(/C=C/Nc1nccs1)C(F)(F)Cl	HDAC3 inh 54 (no result: ALR inh)
CCOC(=O)C(O)(NC(=O)c1cccnc1)C(F)(F)F (stereo not given)	HDAC3 inh 42
Cc1cccc(NC(=O)C(Cc2ccccc2)n2cccc2)c1 (stereo not given)	none (no result: ALR inh)
O=C(c1ccccc1)C1CCN(CC(=O)N2CCN(c3ccccc3)CC2)CC1	none
COc1ccccc1-c1cc(C(F)(F)F)nc(S(=O)(=O)CCCC(=O)N2CCCCC2C)n1 (stereo not given)	NPR1 activator 78, ALR inh 98
CN(C)c1ccc(N/C(=N\S(=O)(=O)c2cccs2)c2ccccc2)cc1	ALR inh 98.8
CC(C)c1nc(SCC(=O)c2ccc(F)cc2)c2ccccc2n1	ALR inh 99 (no result: HDAC3 inh)
COc1ccc(N2CCN(C(CNC(=O)c3ccco3)c3ccco3)CC2)cc1 (stereo not given)	ALR inh 90.8
CCCCN1CC(O)=C(c2nc(-c3ccc(Br)cc3)cs2)C1=N	none
COc1cccc(N2CCN(C(=O)c3ccc(CS(=O)Cc4ccc(Cl)cc4)o3)CC2)c1 (stereo not given)	none
Cc1c(Br)c(O)c(Br)c(O)c1/C=N/n1c(-c2ccccc2)n[nH]c1=S	ALR inh 97.7 (no result: NPR1 activator, NPR2 activator)
COc1ccc(O)c(C(=O)c2cnc3c(c2)CN(C)C(=O)N3)c1	none
O=[N+]([O-])c1ccc(O)c(/C=N/Nc2ccccn2)c1	none (no result: ALR inh)
Cn1c(SCc2cccc3ccccc23)nnc1-c1ccco1	none
Cc1cccc2nc(-c3cccnc3)c(Nc3ccccc3)n12	ALR inh 97
O=S1(=O)NC(=NC2CCCCCC2)c2ccccc21	ALR inh 89
COc1ccc(CNC(=O)c2cccc3c2C(=O)N(CC2CCCO2)C3)cc1 (stereo not given)	ALR inh 88 (no result: HDAC3 inh)
Cc1ccccc1Nc1c(-c2ccncc2)nc2ccc(Br)cn12	ALR inh 98
Cc1ccccc1NC(=O)c1cccnc1	none
Cn1c(=O)c2c(nc(N/N=C/c3ccncc3)n2Cc2ccccc2)n(C)c1=O	ALR inh 97
COc1cccc(NC(=O)NC2CCCCN(Cc3ccccc3C)C2=O)c1 (stereo not given)	none (no result: ALR inh, HDAC3 inh)
CCc1ccc(NC(=O)/C(C#N)=C\c2ccc(OC)c(C(=O)O)c2)cc1	ALR inh 99
COc1ccc(-n2nnnc2S(=O)(=O)CC(=O)N2CCCCC2)cc1	ALR inh 97.7
O=C(O)c1cccc(NC(=S)NC(=O)c2ccc(-c3ccccc3)cc2)c1	none
COCCN=c1scc(-c2ccccc2)n1/N=C/c1c[nH]c2ccccc12	none
CCCN1C(=O)c2ccccc2NC1c1ccc(OC)cc1O (stereo not given)	ALR inh 88
CCn1c2ccccc2c2cc(NC(=O)c3ccccc3-c3ccccc3C(=O)O)ccc21	ALR inh 98 (no result: HDAC3 inh)
O=C(Nc1ccc(S(=O)(=O)Nc2ncccn2)cc1)c1cccc([N+](=O)[O-])c1	none (no result: ALR inh, HDAC3 inh)
CCN(CC)C(=O)C(=O)Nc1ccc(OCc2ccccc2)cc1	none
COc1ccc(NC(=O)C#Cc2ccccc2)cc1	none
N#CCCN1CCN(C(=S)c2ccc(-c3ccc(Cl)c(Cl)c3)o2)CC1	NPR2 activator 61.3
CC(C)CN1C(=O)/C(=C/c2ccco2)NC1=S	none
O=c1cc(CN2CCc3ccccc32)c2ccc(O)cc2o1	ALR inh 99
COc1ccc(NC(=O)CSc2nccn2Cc2ccco2)cc1	ALR inh 99
Cc1cccc2cc(/C=N/NC(=O)c3ccccc3O)c(Cl)nc12	none
Cn1ccnc1SCC(=O)c1ccc2ccccc2c1	ALR inh 99 (no result: HDAC3 inh)
O=C(Nc1nc2c(s1)CCCC2)c1ccc2ncsc2c1	none
CCN(CCNC(=O)c1ccc(C#N)cc1)c1cccc(C)c1	ALR inh 98.1 (no result: NPR1 activator, NPR2 activator)
CCOC(=O)C1CCN(Cc2ccc(N(C)C)cc2)CC1	ALR inh 99
O=C(OCC(=O)N1CCCC1=O)C1COc2ccccc2O1 (stereo not given)	none
CS/C(Nc1cc(Cl)ccc1Cl)=C(/C#N)C(=O)c1ccco1	none
COc1ccc(Cc2nc3ccc(C(=O)N(C)C(C)c4ccon4)cc3o2)cc1 (stereo not given)	none
Oc1cc(O)c2c(c1)O[C@H](c1ccc(O)c(O)c1)[C@@H](O)C2	ALR inh 95.4
Cc1cc(N(C)Cc2ccccc2)nc2cc(O)ccc12	ALR inh 98
Cn1cnc([N+](=O)[O-])c1Sc1ccc(Br)cc1	ALR inh 98
COc1ccc(Cn2cc(F)c(=O)n(CCC(C)C)c2=O)cc1[N+](=O)[O-]	none
Cc1ccc2nc(-c3ccco3)c(Cc3ccccc3)n2c1	none (no result: ALR inh, HDAC3 inh)
O=C(O)c1ccc(S(=O)(=O)NCC2CCCO2)cc1 (stereo not given)	none
O=C(CC1SC(=O)N(c2ccccc2)C1=O)Nc1ccc(Cl)cc1 (stereo not given)	HDAC3 inh 45
CCOc1cc(/C=N/O)ccc1OCc1ccc(C)cc1	ALR inh 98
CC(C)C(c1nnnn1C1CCCC1)N1CCCc2ccccc21 (stereo not given)	none
O=C(CCn1cnc(-c2ccccc2)c1-c1ccccc1)N/N=C/c1ccc(O)cc1	ALR inh 89
O=C(NCc1ccco1)c1cnc2ccccn2c1=O	none
Cc1ccc(N(CC(=O)N2CCCCCC2)S(C)(=O)=O)cc1	none (no result: ALR inh, HDAC3 inh)
